# Reference: PubChem BioAssay (Tox21)
# Results filed as inconclusive are left out. Entries that show only a call come without a potency. Calls of active or inactive are those of the source. Calls come from the whole dose curve; as a rule, active = well fitted activation curve with a large enough effect in the repeat runs; inconclusive = weak or mixed curves; inactive = flat fitted curve, though single readings scatter.
# Test: A CellTox Green Cytotoxicity Assay to monitor cytotoxicity in HepG2 cells - 40 hour (AID 1224879); note: nearly all actives have a fitted effect of over 40% in size
# Conditions: CellTox Green fluorescence; series mostly up to 76.8 µM
# Description: National Center for Advancing Translational Sciences [NCATS]
# NIH Chemical Genomics Center [NCGC]
# U.S. Environmental Protection Agency [EPA]
# National Institutes of Environmental Health Sciences [NIEHS]
# National Toxicology Program [NTP]
# Cell-based models are critical for drug discovery. Determining the natural cytotoxic effects resulting from test compounds is an essential research activity. A CellTox Green Cytotoxicity Assay to monitor cytotoxicity in real time of continues cell culture during 40 hours of the compound treatment was used to screen Tox21 10K library compounds in HepG2 cells. CellTox Green Cytotoxicity Assay is a nonlytic, homogeneous, biofluorescent method to measure cytotoxicity in cell culture after experimental manipulation. The assay system uses a proprietary asymmetric cyanine dye that is excluded from viable cells but preferentially stains the dead cell's DNA. […] Viable cells produce no appreciable increases in fluorescence. Therefore, the fluorescence signal produced by the binding interaction with dead cell DNA is proportional to cytotoxicity.
# The mixture of HepG2 cell suspension and reagents were dispensed at 600cells/6 ul/well in 1536-well tissue culture treated black solid bottom plates using a Multidrop dispenser. After the assay plates were incubated at a 37 C/5% CO2 incubator for 5 hours, 23 nL of compounds dissolved in DMSO, positive and negative controls was transferred to the assay plate by a pintool work station. The plates were incubated at 37 C for 40 hours. The fluorescence intensity were measured at 0h, 8h, 16h, 24h, 32h and 40h time points using ViewLux plate reader during compound treatment.
# Potency is the fitted concentration of half-maximal effect.
row,Compound,Potency
1,N#CN,inactive
2,CCc1cc(OC)c(C[C@H](C)N)cc1OC,inactive
3,O=C(NC(O)C(Cl)(Cl)Cl)NC(O)C(Cl)(Cl)Cl (stereo not given),inactive
4,Clc1nc(Cl)nc(Nc2ccccc2Cl)n1,inactive
5,Cc1ccc(-c2nc3ccc(C)cn3c2CC(=O)N(C)C)cc1,inactive
6,CCNP(=S)(OC)O/C(C)=C/C(=O)OC(C)C (stereo not given),inactive
7,N=C(N)[Se],inactive
8,CCC1(c2ccccc2)C(=O)N(COC)C(=O)N(COC)C1=O,inactive
9,COc1cccc([C@@]2(O)CCCC[C@@H]2CN(C)C)c1,inactive
10,O=C1CCCCC1Cl (stereo not given),inactive
11,O=C(O)c1c(Cl)ccc2cc(Cl)cnc12,inactive
12,C=CC1(C)OC(=O)N(c2cc(Cl)cc(Cl)c2)C1=O (stereo not given),inactive
13,C/C=C/CC#N,inactive
14,C=CCC1(C(C)CC)C(=O)NC(=O)NC1=O (stereo not given),inactive
15,ClCCCCl,inactive
16,CCN(CCO)CCn1c(Cc2ccccc2)nc2c1c(=O)n(C)c(=O)n2C,inactive
17,CN(C)C(=O)Oc1cc(OC(=O)N(C)C)cc(C(O)CNC(C)(C)C)c1 (stereo not given),inactive
18,CC1NCCOC1c1ccccc1 (stereo not given),inactive
19,CCN(CC)C1CCCCC1,inactive
20,CC(C)C(C)(N)C#N (stereo not given),inactive

row,Compound,Potency
1,C=CCN1CC[C@]23CCCC[C@H]2[C@H]1Cc1ccc(O)cc13,inactive
2,O=P(O)(O)c1ccccc1,inactive
3,CCCN1CCC[C@@H]2Cc3nc(N)ncc3C[C@H]21,21.3 µM (active)
4,C=CC=O,inactive
5,NCCOS(=O)(=O)O,inactive
6,Cc1ccc2cc(C)ccc2c1,inactive
7,O=C(NC(=O)c1c(F)cccc1F)Nc1cc(Cl)c(F)c(Cl)c1F,inactive
8,CCC(=O)c1ccc(Cl)cc1,inactive
9,C=CC(=O)OCCN(C)C,inactive
10,CCCOC(=O)Cc1ccc(OCC(=O)N(CC)CC)c(OC)c1,inactive
11,NNC(N)=O,inactive
12,CC(=O)CN(CC(C)=O)N=O,inactive
13,CCCOC(=O)c1cncn1C(C)c1ccccc1 (stereo not given),inactive
14,CC(O)CCl (stereo not given),inactive
15,CCOC(=O)COc1ccc(Cl)cc1Cl,inactive
16,Nc1c(Cl)c(F)nc(OCC(=O)O)c1Cl,inactive
17,CC(C)(C)C(=O)Cl,inactive
18,CC(C)NCC(O)c1ccc([N+](=O)[O-])cc1 (stereo not given),inactive
19,Clc1cc2c(cc1Cl)Oc1cc(Cl)c(Cl)cc1O2,0.0268 µM (active)
20,CCCCCCCCSC(=O)Oc1cc(Cl)nnc1-c1ccccc1,inactive
